Measured values taken from ChEMBL document CHEMBL3988442, “University of Dundee, Small-Polar-MMV Screening Library” (2021).

Columns and labels:
[1] = molecular target: T1, Aspartate--tRNA(Asp/Asn) ligase (Mycobacterium tuberculosis (strain ATCC 25618 / H37Rv)) (UniProt P9WFW3); assay: Assay for Asp RNA synthetase-1 from Mycobacterium tuberculosis; type: functional; set-up: scale not given: direction of the effect not stated beside the values; settings: 30 µM; also: in the data most compounds retested in dose-response had high values
T1 sequence (whole entry): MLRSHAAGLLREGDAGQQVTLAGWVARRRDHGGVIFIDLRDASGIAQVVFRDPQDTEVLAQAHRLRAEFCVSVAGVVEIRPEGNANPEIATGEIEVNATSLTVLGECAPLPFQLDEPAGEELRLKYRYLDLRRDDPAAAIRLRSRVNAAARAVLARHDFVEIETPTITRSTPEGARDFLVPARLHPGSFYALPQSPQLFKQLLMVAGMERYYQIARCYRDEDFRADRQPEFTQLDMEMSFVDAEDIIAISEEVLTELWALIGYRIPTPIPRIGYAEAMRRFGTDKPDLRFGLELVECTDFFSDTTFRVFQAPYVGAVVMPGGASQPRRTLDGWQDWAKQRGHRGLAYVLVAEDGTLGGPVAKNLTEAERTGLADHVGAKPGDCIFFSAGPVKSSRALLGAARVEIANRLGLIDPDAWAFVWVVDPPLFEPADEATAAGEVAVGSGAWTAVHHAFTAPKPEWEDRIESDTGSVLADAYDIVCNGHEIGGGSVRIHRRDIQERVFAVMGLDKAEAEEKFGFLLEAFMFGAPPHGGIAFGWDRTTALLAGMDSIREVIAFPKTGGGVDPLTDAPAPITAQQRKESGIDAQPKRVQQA

[2] = molecular target: Shiga toxin 2 (Escherichia coli O157:H7) (UniProt P09385+P09386); assay: E. coli 0.157:H7 Shiga Toxin SOP - stx2 screening assay; type: functional; set-up: scale not given: direction of the effect not stated beside the values; settings: 30 µM

SMILES	Percent Effect [1] [%]	Percent Effect [2] [%]
Cn1cc(CN2CCC3(CCCN(Cc4ccccn4)C3)CC2)cn1	-0.638	-6.22
Cc1cc(CNC2CCCN(c3cccnn3)C2)no1 (centres undefined)	6.9	-69.6
Cc1nccn1-c1cc(CNC(=O)CCNC(=O)C2CCCC2)ccn1	-2.19	1.23
CNC(=O)CS(=O)(=O)Cc1cc(Cl)c2c(c1)OCCCO2	0.857	0.921
CCOC(CC)C(=O)NCCC(=O)N1CCN(c2ccccn2)CC1 (centres undefined)	2.61	-11.4
Cc1nn(C)c(N(C)C)c1CNC(C)COc1cccc(F)c1 (centres undefined)	-0.463	-10.4
CN(Cc1ccccn1)C(=O)[C@]12COC[C@H]1CN(Cc1cnn(C)c1)C2	-0.844	-6.88
Cc1c(C(=O)NCC2CCCO2)nnn1-c1cccc2c1CCN(C)C2 (centres undefined)	3.06	-26.5
Cc1ccn(-c2ccccc2NCc2cccnc2C)n1	-3.62	0.821
CCOc1ncccc1NC(=O)NC1CCCN(c2ncccn2)C1 (centres undefined)	0.879	-17.5
CS(=O)(=O)N1CCC2(CC1)CC(CC(=O)NC1CC1)c1ccccc12 (centres undefined)	6.15	4.11
Cc1nn(C)c(N(C)C)c1CNCc1cccnc1	-1.51	-13
CC(C#N)CSc1ccccc1NCC(=O)Nc1ccc(F)cc1 (centres undefined)	2.19	-7.42
OCCN1CCOC2(CCCN(c3cccc(F)c3)C2)C1 (centres undefined)	-3.25	-15.9
CCCC(=O)N1CC[C@@H]2[C@H](CC1)N(Cc1cccnc1)CCS2(=O)=O	-0.493	-7.37
Cc1nc(C)n(C2CCCN(C(=O)c3sccc3C3CC3)C2)n1 (centres undefined)	-3.11	10.4
Cc1ccc(CNC2CCN(CCc3ccncc3)CC2)s1	-2.55	-53.8
CS(=O)(=O)c1ccc(C(O)CN2CCC(c3ccn[nH]3)CC2)cc1 (centres undefined)	-7.22	-3.06
CC(C)Cc1cc(NC(=O)c2ccc(=O)[nH]n2)n(C)n1	-2.97	-34.7
O=C(NC1CCN(c2snc3ccccc23)CC1)C1CCC1	4.7	-22.1
CCC(CC)C(CNC(=O)Nc1cc(C)nn1C)N1CCOCC1 (centres undefined)	-8.48	-29.4
Cc1ccc(-c2nc(CCNC(=O)CCN3CCOC3=O)co2)cc1	-1.93	-45.5
Fc1cnc(N2C[C@H]3CCC[C@@]3(COc3ccccn3)C2)nc1	0.435	2.51
CC(O)CN1CCN(Cc2csc(-c3ncccn3)n2)CC1 (centres undefined)	2.19	-19.8
Cc1cc(C(F)(F)F)nn1C(C)C(=O)Nc1ccncc1 (centres undefined)	-0.755	-29.5
COc1ncccc1NC(=O)C1CCS(=O)(=O)C1 (centres undefined)	-3.61	-37.8

SMILES	Percent Effect [1] [%]	Percent Effect [2] [%]
CCCn1[nH]cc/c1=N\C(=O)CN1CCCC1c1c(C)nn(C)c1C (centres undefined)	-0.979	-11
CC(C(=O)NCc1cccc(N2CC=CC2)c1)n1cccn1 (centres undefined)	-1.41	27.1
CC(C)N1CCO[C@H]2CN(C(=O)c3ccc(N(C)C)cc3)C[C@H]21	2.49	-4.13
CCc1ccc(C2CCCCCN2Cc2nc(CCOC)no2)o1 (centres undefined)	10.6	-30.6
CN(Cc1ccsc1)C(=O)Nc1ccc(S(C)(=O)=O)nc1	-0.6	-35.6
Cc1cnn(C2CN(Cc3nc(C(C)(C)C)no3)C2)c1	-0.0303	-32.1
CN1CCOC(CNCc2nc(-c3ccccc3)cs2)C1 (centres undefined)	-7.57	-26
CN(C)c1cc(C(=O)NCCc2n[nH]c(=O)[nH]2)ccn1	0.719	-0.859
Cc1cccc(N2CC[C@@H]3CN(Cc4csc(C)n4)CCO[C@@H]3C2)n1	-1.08	-42.6
CN(C)C1CCN(C(=O)c2ccc(Cn3ccccc3=O)o2)CC1	1.63	-10.4
Cc1cc(-c2nn(C)c(Cl)c2CN2Cc3ccccc3C(O)C2)no1 (centres undefined)	8.53	43.3
COc1ccc(C2CC(=O)Nc3c2cnn3C)cc1 (centres undefined)	-0.607	-21.4
CCn1ncc2c1C(COC)CN(Cc1ccc(OC)cc1)C2 (centres undefined)	-4.44	-3.46
CC(CCc1ccccc1)NC(=O)Nc1cnn(CC(N)=O)c1 (centres undefined)	2.84	-44.2
Cc1nnc(NC(=O)NCc2cc(F)cc(F)c2)s1	4.55	29.7
O=C1OC2(CCNCC2)CN1CC(=O)N1CCCC1c1ccco1 (centres undefined)	-0.636	-9.63
COc1c(C2CCCN2Cc2csc(C(C)C)n2)c(C)nn1C (centres undefined)	-1.4	-10.7
CCCNC(=O)NCc1cccnc1OC	-6.48	-26.6
CCOc1cc(CNC(=O)N2CCC(Cc3cnn(C)c3)C2)ccn1 (centres undefined)	-2.52	2.76
Cc1nn(C)cc1CCC(=O)N1CCCC(n2cncn2)C1 (centres undefined)	-2.1	12.3
c1ccc(OCCCN2CCN(c3ccc4nncn4n3)CC2)cc1	-0.637	-81.9
COCCOc1ccccc1CNCc1c(C)nn(C)c1N(C)C	2.62	23.1
Cc1noc(Cl)c1CCC(=O)N1CCC(CC(N)=O)CC1	0.618	17.9
Cc1ccc(C(CNCc2cnn(C(C)C)c2)N2CCOCC2)s1 (centres undefined)	-4.07	-11
COc1cc(OC)c(C2Nc3cc(Cl)ccc3C3=NCCN32)cc1OC (centres undefined)	-6.02	-48.2
O=C(NCC1CCOC1)c1cc(-c2cccc(Cl)c2)on1 (centres undefined)	1.64	-6.35

SMILES	Percent Effect [1] [%]	Percent Effect [2] [%]
O=C(CSc1ccccn1)N1C[C@H]2CC[C@@H]1CN(Cc1cscn1)C2	-1.93	-6.72
COC(=O)N1C[C@H]2CC[C@@H]1CN(Cc1cscn1)C2	-3.45	17.3
Cc1nccn1Cc1nnc(C2CCCN(Cc3cccnc3)C2)n1C (centres undefined)	-2.79	4.73
CC(C)c1nn(C)c(N2CCOCC2)c1CNCCS(C)(=O)=O	-2.08	-5.89
Cc1cc(CN2CCN(C(c3ccccc3)c3ccccc3)CC2)no1	0.857	10.7
CCC1(CO)CCCN(c2ncccc2C#N)C1 (centres undefined)	-1.73	-8.75
Cn1cc(CN2CCCC3(CCCN3S(C)(=O)=O)C2)cn1 (centres undefined)	6.18	-11.1
CC(C)N(C)Cc1nnc2n1CCN(Cc1ccncc1)CC2	3.87	1.49
CO[C@@H]1CC[C@@H](N(C)C(=O)COc2ccc(F)cc2)[C@H]1O	3.81	28.3
c1csc(-c2noc(CCCN3CCCC3Cn3cccn3)n2)c1 (centres undefined)	-1.67	15.3
O=C(c1ccc[nH]1)N1CCN(CC2CCOc3ccccc3C2)CC1 (centres undefined)	4.96	-20.9
CCn1cc(C(=O)N2CCCC(c3[nH]ncc3S(C)(=O)=O)C2)cn1 (centres undefined)	-3.25	-8.37
CCCS(=O)(=O)N1CCC2(CN(c3ccsc3)C(=O)CN2C)C1 (centres undefined)	-3.98	-8.23
Cc1cnn(C2CCCN(C(=O)c3ccnc(-n4ccnc4)c3)C2)c1 (centres undefined)	3.27	-22.4
COCCN1CC[C@@H]2OC[C@H](C(=O)NCc3cccs3)C[C@@H]2C1	2.37	-14.7
Cn1cc(NC(=O)N2CCC(c3ccccc3)CC2)ccc1=O	55	21.8
c1cnn(CCN2CCOC(Cn3cncn3)C2)c1 (centres undefined)	0.685	-9.56
Cn1ccc2ccnc(CC3CN(C(=O)C4CCC(F)(F)CC4)C3)c21	0.551	-23.1
O=C(NCCn1ccnc1)N1CCN(c2nccs2)CC1	2.45	-47.2
CCOCCCNC(=O)c1cc(C)nc(N2CCCC2)n1	-5.84	-10.3
COc1c(CNC(c2ccc(F)cc2)c2nccn2C)c(C)nn1C (centres undefined)	-6.01	-17.1
CCCC(Nc1c(C#N)c(=O)n(C)c(=O)n1C)c1ccc(F)cc1F (centres undefined)	-3.88	4.48
CNc1cc2c(nn1)CCN(C(=O)C1CCCc3ccccc31)C2 (centres undefined)	0.0571	4.77
Cn1c(C2CC2)nc2c1CCN(CCS(=O)(=O)c1ccccc1)C2	-5.83	6.27
CC(=O)N1CCO[C@@H]2CN(C(=O)c3cc(C)oc3C)CC[C@@H]2C1	4.81	-5.49
O=C(NCCNc1ccc(C(F)(F)F)cn1)c1cncc(Br)c1	3.26	28.2

SMILES	Percent Effect [1] [%]	Percent Effect [2] [%]
CO[C@@H]1CCN(C(=O)c2ccccn2)[C@H]1Cc1ccccc1	3.21	4.36
COCCNS(=O)(=O)c1ccc2c(c1)CCN(C(=O)c1cncn1C)C2	0.891	-23.1
Cc1ccc2oc(C(=O)N3CCc4nnc(N(C)C)cc4C3)cc2n1	1.25	-14.3
O=C(NC1CCCN(c2ncccn2)C1)c1ccoc1 (centres undefined)	-4.64	-14.5
CC(c1nc(C2CC2)no1)N1CCN(c2ccc(C#N)cn2)CC1 (centres undefined)	-0.15	-13.8
Cc1nn(C)c(Cl)c1CNCc1cccnc1N1CCN(C)CC1	-1.56	-1.67
c1sc(C2CCCC2)nc1CN1CCn2c(nnc2C2CC2)C1	3.23	27.9
CCn1nc(C)c2ncnc(NCC(=O)N3CCOCC3)c21	-3.08	-16.4
CC(C)(N)C(=O)N1CCCC1c1cncc(Oc2ccc(F)cc2)n1 (centres undefined)	-3.75	-12.5
CSCCC(CO)NC(=O)c1sc(-c2ccccc2Cl)nc1C (centres undefined)	-2.58	-30.8
COCc1nc(N(C)C)ncc1C(=O)Nc1ccn(C)n1	-1.07	-19.2
Cc1ccc(NC(=O)N2CCN(Cc3noc(C4CC4)n3)CC2)cc1	-2.14	-9.31
Cc1cc(CN2CCC(CNC(=O)c3nccc4ccccc34)C2)[nH]n1 (centres undefined)	8.37	-22.4
N#Cc1ccccc1C(=O)N1C[C@H](CO)C[C@H](CN2CCCC2)C1	-4.69	0.715
COC(=O)C(NC(=O)c1ccco1)c1cc(F)ccc1F (centres undefined)	-3.92	7.37
CC(C)C1CN(C(=O)c2ccc(N3CCCC3)nc2)CCS1 (centres undefined)	12.9	-43
Cc1csc(N2CCCN(C(=O)C(C)n3ccnc3)CC2)n1 (centres undefined)	1.2	-6.32
Cc1nc(C)n(C2CCCN(C(=O)Cc3cccnc3)C2)n1 (centres undefined)	-4.24	1.27
O=C(CN1CC(n2cccn2)C1)NCCc1c[nH]c2ccccc12	-0.903	-2.74
CC(=O)N1CCN(c2cc(C3CN(C)CCO3)nc(C)n2)CC1 (centres undefined)	0.67	-24.3
CC(=O)c1cccc(OCCCC(=O)NCC2CCCN2C)c1 (centres undefined)	-2.48	-4.3
c1cnn(CC2CN(Cc3nc(-c4ccsc4)no3)CCO2)c1 (centres undefined)	-2.68	35
Cc1noc(C)c1CN(C)CC1CCCN1c1cccnn1 (centres undefined)	-1.56	14.9
CC(=O)NCC(=O)N1Cc2nccn2CC(Cn2cccn2)C1 (centres undefined)	-1.48	0.581
